LYPLA2 inh – LYPLA2 (human) inhibition in PME1 counter-screen. recombinant LYPLA2, FP-Rh probe fluorescence polarization. 320,000 tested, 0.38% active. inhibition, % at 5.9 µM. AID 2177. O95372;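 active means inhibition above the screen-wide mean plus 3 SD, limit set per campaign, cut at about 26% in these data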;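 further: 0% = LYPLA2 with DMSO and 100% = wells lacking LYPLA2 enzyme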
PME-1 inh – blocks human protein phosphatase methylesterase 1. Q9Y570. recombinant PME-1, FP-Rh probe fluorescence polarization. inhibition, % at 5.9 µM. 320,000 tested, 0.53% active. AID 2130;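 active means inhibition above the campaign mean of all compounds plus 3 SD, cut at about 26% in these data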;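 further: competitive labeling of PME-1 active site by serine hydrolase directed probe; 0% = PME-1 with DMSO and 100% = wells lacking PME-1 enzyme; inhibitors block probe labeling so polarization falls and inhibition rises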
Target sequence (Q9Y570 whole entry, looked up): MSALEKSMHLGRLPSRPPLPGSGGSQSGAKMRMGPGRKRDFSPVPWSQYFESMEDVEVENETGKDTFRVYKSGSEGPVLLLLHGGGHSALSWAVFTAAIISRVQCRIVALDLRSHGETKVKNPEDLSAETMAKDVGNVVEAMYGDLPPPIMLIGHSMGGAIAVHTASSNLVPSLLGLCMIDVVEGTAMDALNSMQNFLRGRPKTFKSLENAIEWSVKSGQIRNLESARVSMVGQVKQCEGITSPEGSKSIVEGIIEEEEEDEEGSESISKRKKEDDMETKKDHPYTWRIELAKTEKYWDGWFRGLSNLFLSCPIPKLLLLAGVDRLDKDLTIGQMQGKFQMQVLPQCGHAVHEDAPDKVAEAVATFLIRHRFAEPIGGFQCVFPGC
GSTO1 counter – GSTO1 inhibition, counter-screen for RBBP9 inhibitors; recombinant GSTO1, activity-based probe fluorescence polarization; inhibition, % at 5.96 µM; 300,000 tested, 1.1% active;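 active means inhibition above the campaign mean inhibition plus 3 SD, cut at about 35% in these data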;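 further: 0% = GSTO1-1 with DMSO and 100% = wells lacking GSTO1-1 enzyme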
Target sequence (P78417 whole entry, looked up): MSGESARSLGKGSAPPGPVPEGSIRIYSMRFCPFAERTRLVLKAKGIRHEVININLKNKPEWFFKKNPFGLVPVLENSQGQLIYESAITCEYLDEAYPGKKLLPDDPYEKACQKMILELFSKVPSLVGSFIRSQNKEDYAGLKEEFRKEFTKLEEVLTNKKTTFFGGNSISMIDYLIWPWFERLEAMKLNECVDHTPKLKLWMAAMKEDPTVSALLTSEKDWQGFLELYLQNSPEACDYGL
Fam108B inh – blocks mouse Fam108B hydrolase in RBBP9 counter-screen; 300,000 tested, 0.33% active; AID 1947; recombinant Fam108B, FP-Rh probe fluorescence polarization; inhibition, % at 9.51 µM;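 active means inhibition above the screen mean inhibition plus 3 SD, computed separately per campaign, cut at about 18% in these data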;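 further: inhibitors lower polarization as less probe binds the enzyme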
PAD4 inh – blocks human protein arginine deiminase 4; Q9UM07; 330,000 tested, 0.41% active; inhibition, % at 6.36 µM; recombinant PAD4, RCA probe fluorescence polarization;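 active means percent inhibition above a cutoff equal to the mean of all tested compounds plus 3 SD, cut at about 15% in these data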;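 further: 0% = PAD4 with RCA probe and DMSO and 100% = probe without PAD4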
LYPLA1 inh – counter-screen for PME1 inhibitors: inhibitors of human LYPLA1; O75608; inhibition, % at 5.9 µM; AID 2174; recombinant LYPLA1, FP-Rh probe fluorescence polarization; 320,000 tested, 0.16% active;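 active means inhibition above the mean of all tested compounds plus 3 SD, set per campaign, cut at about 14% in these data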;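 further: inhibitors block serine hydrolase probe labeling of LYPLA1 so polarization falls; 0% = enzyme with DMSO and 100% = wells lacking LYPLA1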
GSTO1 inh conf – confirmation of human GSTO1 inhibitors; 2,400 tested, 54% active; recombinant GSTO1, probe fluorescence polarization; AID 2176; shares compounds with GSTO1 counter; inhibition, % at 5.96 µM;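 active means inhibition above the primary screen's cutoff, its mean inhibition plus 3 SD, cut at about 35% in these data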;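 further: loss of polarization as inhibitors block binding of rhodamine sulfonate ester activity probe; 0% = GSTO1 with DMSO and 100% = wells lacking GSTO1 enzyme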
GSTO1 ABPP inh – GSTO1 (human) inhibition by gel ABPP; inhibition, % at 1 µM; recombinant GSTO1, gel ABPP SE-Rh probe fluorescence; 130 tested, 30% active; shares compounds with GSTO1 counter;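 active means inhibition of the enzyme GSTO1 above about 75%, limit read from the data; inactive means inhibition below that limit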
An asterisk follows results filed as active. Only some compounds are listed: those with a hit (about 1.8% of all), similar ones and a draw of the others.

Results for COc1ccccc1CNS(=O)(=O)c1ccc2c(c1)CC(=O)N2C ?
LYPLA2 inh: -3; PME-1 inh: 0; GSTO1 counter: -8; Fam108B inh: -2; PAD4 inh: 0; LYPLA1 inh: -1

What do the screens show for `COC(=O)CCC(=O)OC1(C)C(=O)C2=CN(CCCCO)C(c3ccc(OC)cc3)=CC2=C(Br)C1=O` (stereo unspecified)?
LYPLA2 inh: 3; PME-1 inh: 6; GSTO1 counter: 66*; Fam108B inh: 4; PAD4 inh: 28*; LYPLA1 inh: 2; GSTO1 inh conf: 60*

Results for CC(=O)c1c(C)oc2ccc(NS(=O)(=O)c3ccc(O)c(C(=O)O)c3)cc12 ?
LYPLA2 inh: 4; PME-1 inh: -8; GSTO1 counter: 4; Fam108B inh: -5; PAD4 inh: 1; LYPLA1 inh: 0

Results for COc1cc(O)cc2cc3c(c(O)c12)C(=O)CC(C)(O)O3 (stereo unspecified) ?
LYPLA2 inh: 2; PME-1 inh: 1; GSTO1 counter: 47*; Fam108B inh: -4; PAD4 inh: -5; LYPLA1 inh: 0; GSTO1 inh conf: 31

What do the screens show for `CCCOc1ccc(N)cc1N`?
LYPLA2 inh: -1; PME-1 inh: 13; GSTO1 counter: 78*; Fam108B inh: 17; PAD4 inh: 49*; LYPLA1 inh: -6; GSTO1 inh conf: -14

Results for COc1cccc(C(=O)NNC(=O)c2ccc3ccccc3c2O)c1 ?
LYPLA2 inh: 9; PME-1 inh: 3; GSTO1 counter: 45*; Fam108B inh: -1; PAD4 inh: 4; LYPLA1 inh: 4; GSTO1 inh conf: 4

How did O=C1C2C3C=CC(C2C(=O)N1c1ccc(O)cc1)C1C2C(=O)N(c4ccc(O)cc4)C(=O)C2C31 (stereo unspecified) do in these assays?
LYPLA2 inh: 8; PME-1 inh: 7; GSTO1 counter: 42*; Fam108B inh: 7; PAD4 inh: 8; LYPLA1 inh: 3; GSTO1 inh conf: 10

Results for COc1cc(/C=C2/S/C(=N/S(=O)(=O)c3ccccc3)NC2=O)c([N+](=O)[O-])cc1OC ?
LYPLA2 inh: -2; PME-1 inh: -1; GSTO1 counter: 41*; Fam108B inh: 1; PAD4 inh: -15; LYPLA1 inh: -1; GSTO1 inh conf: 32

How did COc1ccc(NC(=O)c2noc(C(C)C)c2[N+](=O)[O-])cc1 do in these assays?
LYPLA2 inh: -1; PME-1 inh: -4; GSTO1 counter: 33; Fam108B inh: -3; PAD4 inh: -5; LYPLA1 inh: -4

How did Cc1ccc(NC(=O)c2ccc(F)cc2F)cc1NS(C)(=O)=O do in these assays?
LYPLA2 inh: 1; PME-1 inh: 3; GSTO1 counter: 8; Fam108B inh: -1; PAD4 inh: 6; LYPLA1 inh: 1

How did O=C(CSc1nc2ccccc2o1)N/N=C/c1ccccc1 do in these assays?
LYPLA2 inh: 6; PME-1 inh: -1; GSTO1 counter: 1; Fam108B inh: -3; PAD4 inh: -4; LYPLA1 inh: 3

What do the screens show for `N#CC1(NC(=O)COC(=O)c2cc(O)c3ccccc3c2O)CCCCC1`?
LYPLA2 inh: 4; PME-1 inh: 13; GSTO1 counter: 61*; Fam108B inh: 9; PAD4 inh: 3; LYPLA1 inh: -4; GSTO1 inh conf: 57*

What do the screens show for `O=C(c1ccc(Br)o1)N1CCN(c2ccc3nnc(-c4ccccc4)n3n2)CC1`?
LYPLA2 inh: -2; PME-1 inh: -3; GSTO1 counter: 40*; Fam108B inh: -3; PAD4 inh: -2; LYPLA1 inh: -3; GSTO1 inh conf: 0

What do the screens show for `CC(=O)c1cc2c(cc1NC(=O)Cc1c(C)noc1C)OCO2`?
PAD4 inh: -2

How did C/C(=C\C(=O)c1ccc(Cl)cc1)Nc1ccc(N2CCOCC2)cc1 do in these assays?
LYPLA2 inh: -1; PME-1 inh: 1; GSTO1 counter: 4; Fam108B inh: -1; PAD4 inh: -9; LYPLA1 inh: 1

What do the screens show for `O=C(NCc1ccco1)c1cc(-c2cccnc2)nc2ccccc12`?
LYPLA2 inh: 7; PME-1 inh: 4; GSTO1 counter: 38*; Fam108B inh: -2; PAD4 inh: 1; LYPLA1 inh: 4; GSTO1 inh conf: 5

How did Cn1cnnc1SC/C(O)=C(\C#N)c1nc2ccccc2[nH]1 do in these assays?
LYPLA2 inh: 2; PME-1 inh: 8; GSTO1 counter: 3; Fam108B inh: 0; PAD4 inh: 0; LYPLA1 inh: 1

What do the screens show for `Brc1cccc2sc(N3CCCC3)nc12`?
LYPLA2 inh: 5; PME-1 inh: -4; GSTO1 counter: 4; Fam108B inh: -3; PAD4 inh: 1; LYPLA1 inh: 0

What do the screens show for `O=C1C(=O)c2c(C(=O)c3ccccc3)coc2-c2ccccc21`?
LYPLA2 inh: 18; PME-1 inh: 14; GSTO1 counter: 32; Fam108B inh: 14; PAD4 inh: -13; LYPLA1 inh: 4

What do the screens show for `CCOC(=O)C1CCCN(c2c(NCCN3CCCCC3CC)c(=O)c2=O)C1` (stereo unspecified)?
LYPLA2 inh: 0; PME-1 inh: 9; GSTO1 counter: 58*; Fam108B inh: 2; PAD4 inh: 2; LYPLA1 inh: 4; GSTO1 inh conf: 8

How did CCOc1ccc(C2C(C(=O)/C=C/c3ccco3)=C(O)C(=O)N2CCN2CCOCC2)cc1OC (stereo unspecified) do in these assays?
LYPLA2 inh: -11; PME-1 inh: -8; GSTO1 counter: 38*; Fam108B inh: -2; PAD4 inh: -3; LYPLA1 inh: -5; GSTO1 inh conf: 6

What do the screens show for `Cc1ccc(C)c(S(=O)(=O)Nc2ccc(O)c3ccccc23)c1`?
LYPLA2 inh: 5; PME-1 inh: -4; GSTO1 counter: 53*; Fam108B inh: -1; PAD4 inh: -5; LYPLA1 inh: -1; GSTO1 inh conf: 0

What do the screens show for `NC(=O)c1c(NC(=O)c2ccco2)sc2c1CCC2`?
LYPLA2 inh: 3; PME-1 inh: -2; GSTO1 counter: 1; Fam108B inh: -5; PAD4 inh: -1; LYPLA1 inh: 1

What do the screens show for `COc1ccc(C(C(=O)NC2CCCC2)N(C(=O)c2ccoc2C)c2ccc(C)cc2)cc1` (stereo unspecified)?
LYPLA2 inh: 5; PME-1 inh: 3; GSTO1 counter: 2; Fam108B inh: -3; PAD4 inh: -1; LYPLA1 inh: -3

What do the screens show for `O=C1CCCCN1CCC(=O)N1CCCC(N2CCN(c3cccc(Cl)c3)CC2)C1` (stereo unspecified)?
LYPLA2 inh: 0; PME-1 inh: -1; GSTO1 counter: 4; Fam108B inh: -2; PAD4 inh: -2; LYPLA1 inh: 0

What do the screens show for `COc1cc2c(cc1OC)C(CSc1ccccc1C(=O)O)=NC(C)(C)C2`?
LYPLA2 inh: 0; PME-1 inh: 2; GSTO1 counter: 9; Fam108B inh: 2; PAD4 inh: 7; LYPLA1 inh: 1

Screens: PubChem BioAssay, The Scripps Research Institute Molecular Screening Center
